We go through 72 compounds from the supplement of paper PMC10670038.

Counter-ions that a name gives are not always drawn. ± gives the standard deviation of the averaged measurements. Whole data set: some 2,000 compounds, median “relative cell viability vs DMSO, compound alone” near 1.1, cut for the lowest 2% near 0.29. The list comes from a sample in which the lowest values are over-represented; it also holds similar structures and randomly drawn compounds.

In this test the test system is TE10. Description: relative cell viability vs DMSO, compound alone (fraction); TE10 is an esophageal squamous carcinoma line; higher = less cytotoxic. Particulars: 2 µM; 48 h. The protocol:
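TE10 ESCC cells (1,000/well, 384-well plates) were treated with Selleck bioactive library compounds at 2 uM alone for 48 h. Viability was read by CellTiter-Glo and expressed relative to DMSO wells. Two technical replicates (A, B).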
Consider `COC(=O)c1ccc2c(c1)nc(NC(=O)c1ccccc1)n2CCCc1ccccc1`, for which the relative cell viability is 0.777 ± 0.0059.
For `O=C(c1ccc(Nc2nccc(-c3cc4ccccc4s3)n2)cc1)N1CCC(N2CCCC2)CC1` [IKK-16 (IKK Inhibitor VII)], the relative cell viability came to 1.03 ± 0.02.
Next, `CN1CC[C@H](c2c(O)cc(O)c3c(=O)cc(-c4ccccc4Cl)oc23)[C@H](O)C1` [Flavopiridol HCl]: 0.293 ± 0.03.
Compound `CN1CC[C@@H](c2c(O)cc(O)c3c(=O)cc(-c4ccccc4Cl)oc23)[C@@H]1CO` registered a relative cell viability of 0.501 ± 0.008.
Turning to `CN1CC[C@H](c2c(O)cc(O)c3c(=O)cc(-c4ccccc4Cl)oc23)[C@H](O)C1` [Flavopiridol (Alvocidib)], the relative cell viability came out at 0.228 ± 0.055.
`C[N+]1(C)CCC(=C(c2ccccc2)c2ccccc2)CC1` [Diphemanil Methylsulfate] showed a relative cell viability of 0.918 ± 0.097.
The compound `OCCOCCN1CCN(C2=Nc3ccccc3Sc3ccccc32)CC1` [Quetiapine Fumarate] returned a relative cell viability of 1.079 ± 0.0073.
`Cc1cc(/C=C2/SC(=S)NC2=O)c(C)n1-c1cccnc1` [Optovin] registered a relative cell viability of 1.06 ± 0.031.
`C[C@@H](O)[C@H]1C(=O)N2C(C(=O)OCOC(=O)C(C)(C)C)=C(SC3CN(C4=NCCS4)C3)[C@H](C)[C@H]12` [Tebipenem Pivoxil] registered a relative cell viability of 1.14 ± 0.037.
`C[C@@]12C[C@@]3(O)O[C@@H](O1)[C@]1(COC(=O)c4ccccc4)[C@H]3C[C@@]12O[C@@H]1O[C@H](CO)[C@@H](O)[C@H](O)[C@H]1O` [Paeoniflorin] gave a relative cell viability of 1.04 ± 0.029.
Next, `CC(C=CC(=O)NO)=CC(C)C(=O)c1ccc(N(C)C)cc1` (configuration not stated) [Trichostatin A (TSA)]: 0.0876 ± 0.0041; `CN(C)c1ccc(C(=O)NCCCCCCC(=O)NO)cc1`: 0.627 ± 0.043.
On to `COC1C(O)CC(=O)OC(C)CC=CC=CC(OC2CCC(N(C)C)C(C)O2)C(C)CC(CC=O)C1OC1OC(C)C(OC2CC(C)(O)C(O)C(C)O2)C(N(C)C)C1O` (configuration not stated) [Spiramycin], for which the relative cell viability is 1.11 ± 0.04.
As for `C[C@H](CCC(=O)O)[C@H]1CC[C@H]2[C@@H]3[C@@H](O)C[C@@H]4C[C@H](O)CC[C@]4(C)[C@H]3CC[C@]12C` [Ursodiol], the relative cell viability worked out at 0.96 ± 0.08.
The compound `COCCCOc1cc(C[C@@H](C[C@H](N)[C@@H](O)C[C@H](C(=O)NCC(C)(C)C(N)=O)C(C)C)C(C)C)ccc1OC` [Aliskiren Hemifumarate] showed a relative cell viability of 1.19 ± 0.037.
On to `COc1ccc(-c2ccc3c(N4CCOC[C@@H]4C)nc(N4CCOC[C@@H]4C)nc3n2)cc1CO`, for which the relative cell viability worked out at 0.4942 ± 0.0022.
The compound `C[C@H](NC(=O)/C(C#N)=C/c1cccc(Br)n1)c1ccccc1` yielded a relative cell viability of 1.14 ± 0.032.
`N#CC(=Cc1ccc(O)c(O)c1)C(=O)NCc1ccccc1` [AG-490 (Tyrphostin B42)]: the relative cell viability came to 1.196 ± 0.001.
Turning to `CCC[C@H](NC(=O)/C(C#N)=C/c1cccc(Br)n1)c1ccccc1` [Degrasyn (WP1130)], the relative cell viability amounted to 0.206 ± 0.019.
Next, `COc1c(C)c(C(=O)c2ccc(N)c(C(=O)O)c2)n2ccccc12`: 1.04 ± 0.041; `N#C[C@@H]1C[C@@H]2C[C@@H]2N1C(=O)[C@@H](N)C12CC3CC(CC(O)(C3)C1)C2` [Saxagliptin]: 1.02 ± 0.083; `O=C1c2ccccc2-c2n[nH]c3cccc1c23`: 1.27 ± 0.0019.
Next, `CCN=C1N[C@@H]2[C@@H](O)[C@H](O)[C@@H](CO)O[C@@H]2S1` [Thiamet G]: 1.04 ± 0.037.
As for `OCc1ccc(-c2ccc(-c3ccc(CO)s3)o2)s1`, the relative cell viability is 0.0807 ± 0.0069.
The compound `Cc1c(Cc2ccc3ccccc3n2)c2cc(F)ccc2n1CC(=O)O` showed a relative cell viability of 1.08 ± 0.054.
Compound `CCOC(=O)[C@H](CCc1ccccc1)N[C@H]1CCCN2CCC[C@@H](C(=O)O)N2C1=O` [Cilazapril Monohydrate] displayed a relative cell viability of 1.011 ± 0.004.
`Nc1nc(Cl)nc2c1ncn2[C@@H]1O[C@H](CO)[C@@H](O)[C@@H]1F` [Clofarabine]: the relative cell viability worked out at 0.932 ± 0.038.
`Nc1ncnc2c1ncn2[C@@H]1O[C@H](CO)[C@@H](O)[C@H]1O` [Adenosine]: the relative cell viability came to 1.165 ± 0.0028.
Next, `Nc1nc(F)nc2c1ncn2[C@@H]1O[C@H](CO)[C@@H](O)[C@@H]1O` [Fludarabine]: 0.291 ± 0.0055.
`Nc1ncnc2c1ncn2[C@@H]1O[C@H](CO)[C@@H](O)[C@@H]1O` [Vidarabine]: the relative cell viability is 1.08 ± 0.033.
As for `Nc1nc2c(ncn2[C@@H]2O[C@H](CO)[C@@H](O)[C@H]2O)c(=O)[nH]1` [Guanosine], the relative cell viability was found to be 1.06 ± 0.032.
Next, `Nc1nc(F)nc2c1ncn2[C@@H]1O[C@H](COP(=O)(O)O)[C@@H](O)[C@@H]1O` [Fludarabine Phosphate]: 0.214 ± 0.058; `CCN(CC)CCOC(=O)c1ccc(N)cc1Cl` [Chloroprocaine HCl]: 1.15 ± 0.027.
`Nc1nc2c(ncn2COC(CO)CO)c(=O)[nH]1` [Ganciclovir] displayed a relative cell viability of 1.069 ± 0.0057.
In turn, `O=C(/C=C/N1C[C@H]2C[C@@H]1CN2c1ccccn1)c1ccccc1O` had a relative cell viability of 1.06 ± 0.02.
Regarding `COc1ccc(-n2nc(C(N)=O)c3c2C(=O)N(c2ccc(N4CCCCC4=O)cc2)CC3)cc1` [Apixaban], the relative cell viability was 1.1 ± 0.027.
In the case of `Cc1coc2c1C(=O)C(=O)c1c-2ccc2c(C)cccc12` [Tanshinone I], the relative cell viability is 1.11 ± 0.051.
Next, `CO[C@H]1/C=C/O[C@@]2(C)Oc3c(C)c(O)c4c(O)c(c(/C=N/N5CCN(C)CC5)c(O)c4c3C2=O)NC(=O)/C(C)=C\C=C\[C@H](C)[C@H](O)[C@@H](C)[C@@H](O)[C@@H](C)[C@H](OC(C)=O)[C@@H]1C` [Rifampin]: 1.049 ± 0.003; `O=C(/C=C\n1cnc(-c2cc(C(F)(F)F)cc(C(F)(F)F)c2)n1)NNc1cnccn1`: 0.2768 ± 0.0027.
Next, `O=C(/C=C/n1cnc(-c2cc(C(F)(F)F)cc(C(F)(F)F)c2)n1)N1CC(F)(F)C1`: 0.473 ± 0.06; `O=C(/C=C\n1cnc(-c2cc(C(F)(F)F)cc(C(F)(F)F)c2)n1)NNc1ccccn1` [Verdinexor (KPT-335)]: 0.3315 ± 0.0025; `COc1cc(-c2ncn(/C=C\C(=O)OC(C)C)n2)cc(C(F)(F)F)c1`: 0.26 ± 0.011.
Compound `CCN(CC)CCNC(=O)c1c(C)[nH]c(/C=C2\C(=O)Nc3ccc(F)cc32)c1C` [Sunitinib Malate] registered a relative cell viability of 1.11 ± 0.037.
`CCN(CC)CCNC(=O)c1c(C)[nH]c(/C=C2\C(=O)Nc3ccc(F)cc32)c1C` [Sunitinib] registered a relative cell viability of 1 ± 0.095.
Next, `Cc1[nH]nc2ccc(-c3cncc(OC[C@@H](N)Cc4ccccc4)c3)cc12`: 0.5847 ± 0.0027; `C[C@]12CC[C@H](O)CC1=CC[C@@H]1[C@@H]2CC[C@]2(C)C(n3cnc4ccccc43)=CC[C@@H]12` [Galeterone]: 1.06 ± 0.14.
Turning to `CO[C@H]1C[C@@H]2CC[C@@H](C)[C@@](O)(O2)C(=O)C(=O)N2CCCC[C@H]2C(=O)O[C@H]([C@H](C)C[C@@H]2CC[C@H](n3cnnn3)[C@H](OC)C2)CC(=O)[C@H](C)/C=C(\C)[C@@H](O)[C@@H](OC)C(=O)[C@H](C)C[C@H](C)/C=C/C=C/C=C/1C` [Zotarolimus(ABT-578)], the relative cell viability amounted to 0.888 ± 0.073.
Turning to `CC(=O)Oc1cccc2c1C(=O)c1c(OC(C)=O)cc(C(=O)O)cc1C2=O` [Diacerein], the relative cell viability stood at 1.11 ± 0.023.
Next, `C=CC(=O)N1CC(=Cc2ccc([N+](=O)[O-])cc2)C(=O)C(=Cc2ccc([N+](=O)[O-])cc2)C1`: 0.0554 ± 0.0028; `CC1(C)C=C(CN2C/C(=C\c3ccc(F)cc3)C(=O)/C(=C/c3ccc(F)cc3)C2)C(C)(C)N1O`: 0.8405 ± 0.0057; `CNC(=O)c1c(F)cccc1Nc1nc(Nc2cc3c(cc2OC)CCN3C(=O)CN(C)C)nc2[nH]ccc12`: 1.06 ± 0.052.
Next, `CC[C@@H](C)Nc1cc(C(=O)N[C@H]2C[C@H]3CC[C@@H](C2)N3c2ccc(C(=O)C3CC3)cn2)c(C)cc1C(N)=O`: 0.449 ± 0.023; `O=C(O)c1cc(/N=N/c2ccc(S(=O)(=O)Nc3ccccn3)cc2)ccc1O` [Sulfasalazine]: 1.04 ± 0.026; `CCc1nc(-c2cccc(C)c2)c(-c2ccnc(NC(=O)c3ccccc3)c2)s1`: 1.0779 ± 0.0008.
`Cc1ccc([N+](=O)[O-])cc1S(=O)(=O)N(C)/N=C/c1cnc2ccc(Br)cn12` returned a relative cell viability of 0.287 ± 0.012.
In turn, `COc1cc(C(C)=O)ccc1O` [Apocynin] registered a relative cell viability of 1.07 ± 0.059.
Next, `CCCCOc1c(C(=O)c2c(F)cc(C)cc2F)c[nH]c2nncc1-2`: 0.904 ± 0.014; `CCOC(=O)CCNc1cc(N2CCc3ccccc3CC2)nc(-c2ccccn2)n1`: 0.957 ± 0.1.
In the case of `CNC[C@@H](O)c1ccc(O)c(O)c1` [L-Adrenaline], the relative cell viability was found to be 1.06 ± 0.028.
Next, `COCC[n+]1c2c(n(Cc3cnccn3)c1C)C(=O)c1ccccc1C2=O` [YM155 (Sepantronium Bromide)]: 0.0556 ± 0.0047.
As for `CC1(C)S[C@@H]2[C@H](NC(=O)[C@H](NC(=O)N3CCNC3=O)c3ccccc3)C(=O)N2[C@H]1C(=O)O` [Azlocillin sodium salt], the relative cell viability was 1.09 ± 0.026.
Next, `CC(C)(OCc1nn(Cc2ccccc2)c2ccccc12)C(=O)O` [Bindarit]: 1.1 ± 0.053; `C=C[C@]1(C)C[C@@H](OC(=O)CS[C@@H]2C[C@H]3CC[C@@H](C2)N3C)[C@]2(C)[C@H](C)CC[C@]3(CCC(=O)[C@H]32)[C@@H](C)[C@@H]1O` [Retapamulin]: 1.29 ± 0.028.
Next, `CCC[C@@H]1C[C@@H](C(=O)N[C@@H]([C@H]2O[C@H](SC)[C@H](O)[C@@H](O)[C@H]2O)[C@@H](C)O)N(C)C1` [Lincomycin HCl]: 1.12 ± 0.073.
Turning to `CCC(=O)Nc1cccc(Oc2nc(Nc3ccc(N4CCN(C)CC4)cc3OC)ncc2Cl)c1`, the relative cell viability came to 1.16 ± 0.059.
For the compound `Clc1ccc(Nc2nnc(Cc3ccncc3)c3ccccc23)cc1` [Vatalanib (PTK787) 2HCl], the relative cell viability was 1.16 ± 0.022.
Next, `CN(C)Cc1ccc(S(=O)(=O)n2ccc(/C=C/C(=O)NO)c2)cc1` [Resminostat]: 0.908 ± 0.028; `Cc1[nH]c2ccccc2c1CCNC(=O)c1cccs1`: 1.08 ± 0.069.
Next, `Cc1[nH]c2ccccc2c1CCNCc1ccc(/C=C/C(=O)NO)cc1` [Panobinostat (LBH589)]: 0.0672 ± 0.00084.
Consider `COc1ccc(-c2coc3cc(O)ccc3c2=O)cc1` [Formononetin], for which the relative cell viability turned out to be 0.901 ± 0.044.
For the compound `O=C(O)c1ccc(C=C2SC(=S)N(c3cccc(C(F)(F)F)c3)C2=O)cc1`, the relative cell viability worked out at 1.04 ± 0.026.
In turn, `O=C(CCCN1CC=C(n2c(=O)[nH]c3ccccc32)CC1)c1ccc(F)cc1` [Droperidol] showed a relative cell viability of 1.08 ± 0.044.
